{"source": "PubChem BioAssay AID1745849", "about": "(National Center for Advancing Translational Sciences (NCATS), 2022)", "note": "Hit rate of the full screen: of about 2,100 compounds, about 320 (15%) were called active. About 52% were inconclusive and are not listed. Calls come from the whole dose curve; as a rule, active = well fitted cell-killing curve with a large enough effect; inconclusive = small, poorly fitted or top-dose-only effect, or effect the other way; inactive = flat fitted curve, though single readings scatter. The list shows a part of the results. Entries that show only a call come without a potency. Potency is the fitted concentration of half-maximal effect."}
{"test": "Viability Counterscreen for CMV-Luciferase Assay of Inhibitors of ATXN expression; note: nearly all actives have a fitted effect of over 55% in size", "settings": "HEK-293 CMV-luciferase cells viability, protease fluorescence, 24 h", "summary_of_the_method": "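HEK-293 cells stably expressing a CMV-luciferase reporter were exposed to compounds at several concentrations for 24 hr at 37 degree C. Viability was read as Gly-Phe-AFC fluorescence (25 uM final, 30 min). SteadyGlo luminescence was then measured after 5 min.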"}
{"smiles": "CN(C)CCNc1cccc2sc3ccc(O)cc3c(=O)c12", "Potency": "12.6 µM (active)"}
{"smiles": "COc1cccc(NC(=O)/C=C/c2ccc(S(=O)(=O)N3CCOCC3)cc2)c1", "Potency": "inactive"}
{"smiles": "Clc1ccc(COC(Cn2ccnc2)c2ccc(Cl)cc2Cl)c(Cl)c1", "note": "(configuration not stated)", "Potency": "inactive"}
{"smiles": "CCOC(=O)c1c(NC(=O)C(Sc2ccccc2)c2ccccc2)sc(C(=O)N(C)C)c1C", "note": "(configuration not stated)", "Potency": "inactive"}
{"smiles": "CCc1sc(C(=O)Nc2nc(-c3ccccn3)cs2)cc1C", "Potency": "11.2 µM (active)"}
{"smiles": "COc1ccc(/C=N/Nc2cc(N3CCCC3)nc(N3CCCC3)n2)cc1", "Potency": "2.82 µM (active)"}
{"smiles": "CCCC[C@@H](CNC)NC[C@H](NCCCCC1CCCCC1)C(C)C", "Potency": "28.2 µM (active)"}
{"smiles": "CN(CC(=O)Nc1cccc(F)c1)CC(=O)Nc1cccc2ccccc12", "Potency": "inactive"}
{"smiles": "O=C(Cc1ccccc1)N/N=C/c1cc(Br)cc(Br)c1O", "Potency": "inactive"}
{"smiles": "CC(=O)C(=Cc1cccc(C#N)c1)C(=O)c1ccccc1", "Potency": "22.4 µM (active)"}
{"smiles": "COC(=O)c1ccc(N2CCOCC2)c(NC(=O)Nc2cccc(OC)c2)c1", "Potency": "inactive"}
{"smiles": "O=C(N/N=C(\\Cc1ncc[nH]1)c1ccccc1)c1cccnc1", "Potency": "inactive"}
{"smiles": "O=C(N/N=C/c1cc([N+](=O)[O-])ccc1O)c1cccc2cc[nH]c12", "Potency": "7.94 µM (active)"}
{"smiles": "Cn1c(N)c(C(=O)Nc2ccc(-c3ccccc3)cc2)sc1=S", "Potency": "inactive"}
{"smiles": "COc1cccc(/C=N/Nc2nc3ccccc3n3cnnc23)c1O", "Potency": "inactive"}
{"smiles": "c1ccc2c(c1)c1c(c3ccccc32)CN2CCCC2C1", "note": "(configuration not stated)", "Potency": "inactive"}
{"smiles": "Cn1c(CCc2nc3ccccc3[nH]2)nnc1SCC#N", "Potency": "inactive"}
{"smiles": "NS(=O)(=O)c1ccc(N2N=C(c3ccccc3)CC2c2ccc(F)cc2)cc1", "note": "(configuration not stated)", "Potency": "inactive"}
{"smiles": "CN(C)C(=O)c1cccc(-c2cnc3c(NC=O)cc(-c4ccc(F)cc4)cn23)c1", "Potency": "inactive"}
{"smiles": "CCN1CCN(C(=S)c2ccc(-c3ccccc3)cc2)CC1", "Potency": "inactive"}
{"smiles": "Cc1cc(OCc2nc(N)nc(N)c2-c2ccc(Cl)c(Cl)c2)ccc1[N+](=O)[O-]", "Potency": "inactive"}
{"smiles": "COc1ccc(CC(N)c2csc(NC(=O)c3ccccc3OC)n2)cc1", "note": "(configuration not stated)", "Potency": "inactive"}
{"smiles": "CO[C@@]12[C@@H]3N[C@@H]3CN1C1=C(C(=O)C(N)=C(C)C1=O)[C@@H]2COC(N)=O", "Potency": "inactive"}
{"smiles": "COc1cccc(OC)c1C(=O)OCC(=O)NC(=O)NCc1ccccc1", "Potency": "inactive"}
{"smiles": "COC(=O)c1c(NC(=O)c2ccc([N+](=O)[O-])o2)sc2c1CCN(C(C)C)C2", "Potency": "15.8 µM (active)"}
{"smiles": "CN(C)CCCN(C(=O)CCc1ccccc1)c1nc2ccc(Br)cc2s1", "Potency": "22.4 µM (active)"}
{"smiles": "CC[C@]12c3[nH]c4ccc(Cl)cc4c3CCN1C(=O)[C@@H](CC(=O)NCC13CC4CC(CC(C4)C1)C3)C[C@@H]2C(=O)N1CCN(C(=O)c2ccco2)CC1", "Potency": "3.16 µM (active)"}
{"smiles": "Cc1nc2ccccc2c(=O)n1/N=C/c1c(O)ccc2oc3c(c12)CCCC3", "Potency": "inactive"}
{"smiles": "COc1cccc2c1C(=N)c1c(O)c3c(c(O)c1C2=O)CC(O)(C(C)=O)CC3OC1CC(N)C(O)C(C)O1", "note": "(configuration not stated)", "Potency": "1.26 µM (active)"}
{"smiles": "Cc1cc(N/N=C/c2ccccc2[N+](=O)[O-])nc(-n2nc(C)cc2C)n1", "Potency": "12.6 µM (active)"}
{"smiles": "CC(C)Cn1c(/C=N/Nc2nc3ccccc3[nH]2)nc2ccccc21", "Potency": "inactive"}
{"smiles": "CC1(C)COCN1S(=O)(=O)c1ccc(C(=O)Nc2nnc(-c3ccc(Cl)s3)o2)cc1", "Potency": "inactive"}
{"smiles": "Brc1cnc2nc(SCc3nc4ccccc4[nH]3)[nH]c2c1", "Potency": "inactive"}
{"smiles": "CN(c1ccccc1)S(=O)(=O)c1ccc(C(=O)Nc2nnc(-c3ccc(F)cc3)o2)cc1", "Potency": "14.1 µM (active)"}
{"smiles": "CCn1ccnc1CN1CCCC(C(=O)c2ccc3cc(OC)ccc3c2)C1", "note": "(configuration not stated)", "Potency": "inactive"}
{"smiles": "CN(C)C(CNC(=O)c1cccc(S(=O)(=O)N2CCN(c3ccc(F)cc3)CC2)c1)c1ccccc1", "note": "(configuration not stated)", "Potency": "inactive"}
{"smiles": "CCn1c(C)nc2cc(C(=O)N/N=C(\\C)c3ccc(OC)cc3O)ccc21", "Potency": "inactive"}
{"smiles": "CN(C)c1ccc(C(=O)N/N=C/c2cc(Br)cc(Br)c2O)cc1", "Potency": "inactive"}
{"smiles": "CCN1CCS/C1=C\\C=C\\C1=[N+](CC)CCS1", "Potency": "15.8 µM (active)"}
{"smiles": "Nc1ccc2c(c1)OC1(CCCC1)O2", "Potency": "inactive"}
{"smiles": "COc1cccc2c1C(=O)c1c(O)c3c(c(O)c1C2=O)C[C@](O)(C(C)=O)C[C@H]3O[C@@H]1C[C@@H](N)[C@@H](O)[C@@H](C)O1", "Potency": "0.891 µM (active)"}
{"smiles": "Nc1ccn(C2OC(COP(=O)(O)O)C(O)C2O)c(=O)n1", "note": "(configuration not stated)", "Potency": "inactive"}
{"smiles": "c1ccc(-c2cc3c(N4CCN(c5ccccc5)CC4)ncnc3s2)cc1", "Potency": "inactive"}
{"smiles": "Cc1ccc(NC(=O)COc2ccc(Br)cc2CO)cc1S(=O)(=O)N1CCOCC1", "Potency": "inactive"}
{"smiles": "O=C(Nc1cccc(Br)c1)c1ccc(Cl)c(S(=O)(=O)N2CCOCC2)c1", "Potency": "inactive"}
{"smiles": "COc1cc2nc(CN(C)Cc3ccc(SC)cc3)[nH]c(=O)c2cc1OC", "Potency": "inactive"}
{"smiles": "COc1cccc(OCC(=O)Nc2cc(Cl)ccc2Oc2ccccc2)c1", "Potency": "inactive"}
{"smiles": "CCCc1cnc(NCCNCC(O)COc2ccc(Cl)c(Cl)c2)nc1", "note": "(configuration not stated)", "Potency": "28.2 µM (active)"}
{"smiles": "CCSc1nc2ccccc2n1C(=O)/C=C\\c1ccc(OC)c(OC)c1", "Potency": "4.47 µM (active)"}
{"smiles": "O=C(Nc1ccc2c(c1)CCC2)C1CCN(c2c3c(nc4ncnn24)CCC3)CC1", "Potency": "inactive"}
{"smiles": "COc1cc(/C=C2\\COC/C(=C\\c3cc(OC)c(OC)c(OC)c3)C2=O)cc(OC)c1OC", "Potency": "1.58 µM (active)"}
{"smiles": "Cn1c2c(c(=O)[nH]c1=O)C(c1cccc(O)c1)C1=C(N2)c2ccccc2C1=O", "note": "(configuration not stated)", "Potency": "11.2 µM (active)"}
{"smiles": "CCOC(=O)C1CCN(c2cc3c(cc2NC(=O)c2ccccc2OCC)n(C)c(=O)n3C)CC1", "Potency": "inactive"}
{"smiles": "COc1ccc(C(=O)Nn2c(SCC(=O)c3ccccc3)nc3ccccc3c2=O)cc1", "Potency": "inactive"}
{"smiles": "O=C(/C=C/c1ccccc1)NC(=S)NNC(=O)c1cnccn1", "Potency": "10 µM (active)"}
{"smiles": "Cc1c(CC(=O)NCCCC(=O)O)c(=O)oc2cc3c(cc12)CCC(C)(C)O3", "Potency": "inactive"}
{"smiles": "COc1ccc(CCNC2=C(Cl)C(=O)N(Cc3ccccc3)C2=O)cc1OC", "Potency": "inactive"}
{"smiles": "CCn1c2ccccc2c2cc(NC(=O)COC(=O)Cc3cn4ccsc4n3)ccc21", "Potency": "inactive"}
{"smiles": "Cc1c(N=C2C=CC(=O)c3ccccc32)c(=O)n(-c2ccccc2)n1C", "Potency": "28.2 µM (active)"}
{"smiles": "CCOC(=O)C(CC)(CC)C(=O)/C=C/c1ccc(OC)cc1", "Potency": "inactive"}
{"smiles": "CCN1C(=O)/C(=C/c2nc3ccccc3c(=O)n2-c2ccccc2)c2ccccc21", "Potency": "12.6 µM (active)"}
{"smiles": "Cc1cc(C)c2nc(NNC(=O)c3ccc(S(=O)(=O)N4CC(C)CC(C)C4)cc3)sc2c1", "note": "(configuration not stated)", "Potency": "inactive"}
{"smiles": "Cc1nc(SCc2ccc(C(=O)O)cc2)nc2c1CCCC2", "Potency": "inactive"}
{"smiles": "O=[N+]([O-])c1ccccc1S(=O)(=O)Nc1cccc2cccnc12", "Potency": "11.2 µM (active)"}
{"smiles": "C=CCc1cccc(/C=N/NC(=O)CNc2ccccc2)c1O", "Potency": "inactive"}
{"smiles": "NNc1nc(N)c2c(n1)-c1ccccc1CC21CCCC1", "Potency": "inactive"}
{"smiles": "O=C(NN=C(c1ccccc1)c1ccccn1)c1ccccc1", "Potency": "3.16 µM (active)"}
{"smiles": "O=C(N/N=C/c1cc(Br)ccc1O)C(c1ccncc1)N1CCOCC1", "note": "(configuration not stated)", "Potency": "inactive"}
{"smiles": "COc1cccc(/C=N/NC(=O)c2cc(-c3ccccn3)nc3ccccc23)c1O", "Potency": "2.82 µM (active)"}
{"smiles": "CCOC(=O)c1cnc2ccc(OC)cc2c1Nc1ccc(N2CCN(C)CC2)cc1", "Potency": "inactive"}
{"smiles": "CN(C)CCCN(C(=O)c1ccc(S(=O)(=O)N2CCCCCC2)cc1)c1nc2ccc(Br)cc2s1", "Potency": "inactive"}
{"smiles": "CN(CCc1ccccc1)c1cc2c(c3c1ccn3C)C1CCC2O1", "note": "(configuration not stated)", "Potency": "inactive"}
{"smiles": "OC(c1ccccc1)(c1nc(-c2ccc3ccccc3c2)cs1)C(F)(F)F", "note": "(configuration not stated)", "Potency": "inactive"}
{"smiles": "Cn1c(SCC(=O)N/N=C/c2ccc([N+](=O)[O-])s2)nnc1-c1ccccc1", "Potency": "20 µM (active)"}
{"smiles": "CCc1nnc(NC(=O)c2ccc(S(=O)(=O)N(C)c3ccccc3)cc2)o1", "Potency": "inactive"}
{"smiles": "C=CCOC(=O)C1=C(C)NC(SCC)=C(C#N)C1c1ccc(Cl)cc1", "note": "(configuration not stated)", "Potency": "inactive"}
{"smiles": "Oc1ccc2ccccc2c1/C=C/c1ccc2c(Br)cc(Br)c(O)c2n1", "Potency": "inactive"}
{"smiles": "Cc1cc(/C=N/n2c(COc3ccccc3)nc3ccccc3c2=O)c(O)c([N+](=O)[O-])c1", "Potency": "12.6 µM (active)"}
{"smiles": "O=C(NCCc1csc(-c2cccnc2)n1)c1cccc(Cl)c1", "Potency": "inactive"}
{"smiles": "CCOC(=O)c1c(NC(=O)COC(=O)Cn2cnc3ccccc32)sc(C)c1C", "Potency": "inactive"}
{"smiles": "O=C(NN=C1CCCC1)c1cc(-c2ccc(F)cc2)nc2ccccc12", "Potency": "inactive"}
{"smiles": "O=C(Nc1ccc(NC(=O)c2ccco2)cc1)c1ccc2c(c1)OCCO2", "Potency": "inactive"}
{"smiles": "Cc1ccc2nc(NC(=O)CSCC(=O)OCC(=O)c3ccc(Br)cc3)sc2c1", "Potency": "inactive"}
{"smiles": "O=C(NCC(=O)N1CC(O)CC1C(=O)N1CCCC1C(=O)OCc1ccccc1)OCc1ccccc1", "note": "(configuration not stated)", "Potency": "inactive"}
{"smiles": "CN(C)CCCN(C(=O)c1ccc(S(=O)(=O)N(C)Cc2ccccc2)cc1)c1nc2cc3c(cc2s1)OCO3", "Potency": "22.4 µM (active)"}
{"smiles": "Cc1ccc(OCC(=O)c2cc(C)n(Cc3cccs3)c2C)c([N+](=O)[O-])n1", "Potency": "inactive"}
{"smiles": "Cn1nc(C(=O)N2CCN(c3ccc(Cl)cc3)CC2)c2c1-c1ccccc1S(=O)(=O)C2", "Potency": "inactive"}
{"smiles": "NC(=O)C1CCN(C2=C(Cl)C(=O)c3ccccc3C2=O)CC1", "Potency": "inactive"}
{"smiles": "COc1ccc2c(-c3ccc(S(N)(=O)=O)cc3)c(-c3ccc(S(C)(=O)=O)cc3)sc2c1", "Potency": "inactive"}
{"smiles": "O=C(Oc1c(CN2CCOCC2)cc(Cl)c2cccnc12)c1cccs1", "Potency": "inactive"}
{"smiles": "O=C(N/N=C\\c1cc(Cl)ccc1O)c1ccc(S(=O)(=O)N2CCCCC2)cc1", "Potency": "inactive"}
{"smiles": "Cc1cc(Br)ccc1NC(=O)c1cnc(N2CCN(c3ccccn3)CC2)c2ccccc12", "Potency": "inactive"}
{"smiles": "O=C(c1ccc(Cl)s1)N1CCN(c2nc3ccccc3s2)CC1", "Potency": "inactive"}
{"smiles": "CN1CCN(c2ccc(-c3cc(NC=O)c4ncc(-c5ccc(F)c(Cl)c5)n4c3)cc2)CC1", "Potency": "inactive"}
{"smiles": "COc1cc(OC)cc(-c2cc3nc(C)c(CCC(=O)O)c(C)n3n2)c1", "Potency": "inactive"}
{"smiles": "O=C(Nc1ccc(Cl)cc1)Nc1nc(-c2sccc2Br)cs1", "Potency": "10 µM (active)"}
{"smiles": "CCCc1nc2c(c(=O)c3ccccc3n2C)c(=O)n1C1CCCCCC1", "Potency": "20 µM (active)"}
